Source: PubChem BioAssay (Tox21)
Where “and” joins values, the source holds several entries; their conditions need not be identical. Identical values can stand only once. Results filed as inconclusive are left out. Entries that show only a call come without a potency. Calls of active or inactive are those of the source. Unless noted, calls follow the shape of the full dose curve.

Experiments:
[1] = Nuclear factor erythroid 2-related factor 2/antioxidant responsive element (Nrf2/ARE) small molecule agonists: qHTS cell viability counter screen in human keratinocytes (AID 1919968; active = well fitted curve in the direction sought with a large enough effect in the repeat runs; an effect the other way counts as inactive or inconclusive; also: nearly all actives have a fitted effect of over 55% in size; also: potency is read from the fitted curve at half-maximal effect)
Outline: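 KeratinoSens HaCaT cells, 1,500/well, preincubated 5 h, then exposed to compounds in DMSO for 23 h at 37 C/5% CO2. Viability read as CellTiter-Fluor fluorescence after 1 h, in the same wells as the ARE-luciferase read.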

[2] = Nuclear factor erythroid 2-related factor 2/antioxidant responsive element (Nrf2/ARE) small molecule agonists: luciferase reporter gene qHTS assay in human keratinocytes (AID 1919969); also: nearly all actives have a fitted effect of over 35% in size; also: potency is read from the fitted curve at half-maximal effect
[3] = target: Gonadotropin-releasing hormone receptor (Homo sapiens) (UniProt P30968); assay: Human gonadotropin-releasing hormone receptor (GnRHR) small molecule agonists, calcium flux assay in GnRHR-HEK293 cells (AID 1920063); also: nearly all actives have a fitted effect of over 35% in size
Outline: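 HEK293 cells stably expressing human GnRHR were dye-loaded for 1 h at 37 C. Compound was added in agonist mode and fluorescence (Ex/Em 480/540) recorded kinetically for 3 min. Fifteen concentrations, triplicates.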

[4] = target: KiSS-1 receptor (Homo sapiens) (UniProt Q969F8); assay: Human kisspeptin (KISS1R) small molecule agonists, calcium flux assay in KISS1R-HEK293 cells (AID 1920064; active = well fitted curve in the direction sought with a large enough effect in the repeat runs; an effect the other way counts as inactive or inconclusive)
Outline: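 HEK293 cells stably expressing human KISS1R were loaded with calcium dye for 1 h at 37 C, then given compound; fluorescence (Ex/Em 480/540) was read kinetically for 3 min. Fifteen concentrations, triplicate.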

[5] = G protein-coupled receptor (GPCR) small molecule agonists, calcium flux assay: HEK293 wild type cell line counter screen (AID 1920065)
Outline: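 Wild-type HEK293 cells plated 18 h, loaded with calcium dye 1 h at 37 C, then compounds added in agonist mode (ATP as positive control). Kinetic fluorescence Ex/Em 480/540 recorded 3 min at 1 sec intervals; 15 concentrations, triplicate.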

[6] = p53 small molecule agonists, cell-based qHTS assay with human liver microsomes (AID 1963577);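 also: p53 response element beta-lactamase reporter cells with liver microsomes plus NADPH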
Outline: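 Reporter activation was measured by LiveBLAzer fluorescence intensity in p53RE-bla cells, which had been exposed to compounds for 16 h at 37 C alongside 0.5 mg/mL human liver microsomes and 0.5 mg/mL NADPH (final concentrations).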

[7] = p53 small molecule agonists, cell-based qHTS assay with rat liver microsomes (AID 1963578)
Outline: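 Compound in DMSO added to p53RE-bla cells 5 h post-plating; rat microsomes/NADPH 0.5 mg/mL final; 16 h, 37 C; LiveBLAzer 2 h RT.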

[8] = p53 small molecule agonists, cell-based qHTS assay with human liver microsomes: qHTS cell viability counter screen (AID 1963579); also: nearly all actives have a fitted effect of over 45% in size; also: potency is read from the fitted curve at half-maximal effect
Outline: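 HLM-supplemented (0.5 mg/mL final) and NADPH-supplemented (0.5 mg/mL final) p53RE-bla cultures, 4,000 cells per well, were dosed with compounds in DMSO for 16 h at 37 C; luminescent ATP detection (CellTiter-Glo, 30 min, room temperature) quantified surviving cells.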

[9] = p53 small molecule agonists, cell-based qHTS assay with rat liver microsomes: qHTS cell viability counter screen (AID 1963580); also: nearly all actives have a fitted effect of over 45% in size; also: potency is read from the fitted curve at half-maximal effect
Outline: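 Intracellular ATP, by CellTiter-Glo luminescence, defines viability. HCT-116 p53RE-bla cells, 4,000 per well, were compound-treated in the presence of rat liver microsomes and NADPH for 16 h at 37 C.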

[10] = p53 small molecule agonists, cell-based qHTS assay: qHTS cell viability counter screen (AID 1963581); also: nearly all actives have a fitted effect of over 45% in size; also: potency is read from the fitted curve at half-maximal effect
Outline: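 p53RE-bla HCT-116 cells, compounds added 5 h after plating and incubated 16 h at 37 C. Cytotoxicity measured in the same wells as intracellular ATP by CellTiter-Glo luminescence after 30 min at room temperature.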

[11] = p53 small molecule agonists, cell-based qHTS assay (AID 1963582; active = well fitted activation curve with a large enough effect in the signal ratio in the repeat runs, not every such curve was filed as active; the % refers to the signal ratio)
Outline: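 p53RE-bla reporter cells, compounds added in DMSO after 5 h plating, incubated 16 h at 37 C. Beta-lactamase read via 2 h room-temperature LiveBLAzer B/G FRET substrate, fluorescence intensity.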

[12] = target: 5-hydroxytryptamine receptor 2A (Homo sapiens) (UniProt P28223); assay: 5-hydroxytryptamine receptor 2A (HTR2A) small molecule antagonists, cell-based qHTS assay (AID 1963586); also: nearly all actives have a fitted effect of over 45% in size
Outline: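 Antagonist-mode intracellular calcium assay: DOI (4 nM) added after 5 min compound pre-incubation at room temperature to dye-loaded HTR2A-CHO cells. Fluorescence followed for 3 min, sampled every second.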

[13] = target: 5-hydroxytryptamine receptor 2A (Homo sapiens) (UniProt P28223); assay: 5-hydroxytryptamine receptor 2A (HTR2A) small molecule agonists, cell-based qHTS assay (AID 1963587); also: nearly all actives have a fitted effect of over 30% in size
Outline: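 Kinetic calcium-flux fluorescence (2 min, 1 sec intervals) after compound addition in agonist mode. HTR2A-CHO cells were cultured 18 h, then dye-loaded 1 h at 37 C.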

[14] = target: Muscarinic acetylcholine receptor M1 (Homo sapiens) (UniProt P11229); assay: Cholinergic receptor muscarinic 1 (CHRM1) small molecule antagonists, cell-based qHTS assay (AID 1963588); also: nearly all actives have a fitted effect of over 40% in size
Outline: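 CHRM1-CHO calcium-flux assay, antagonist mode. Cells were seeded 18 h, dye-loaded 1 h at 37 C and given compound for 5 min at RT, then acetylcholine was added at 50nM. FDSS fluorescence was read 3 min; 15 concentrations, three runs.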

[15] = target: Muscarinic acetylcholine receptor M1 (Homo sapiens) (UniProt P11229); assay: Cholinergic receptor muscarinic 1 (CHRM1) small molecule agonists, cell-based qHTS assay (AID 1963589); also: nearly all actives have a fitted effect of over 35% in size
Outline: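 CHO cells stably expressing human CHRM1 were loaded with calcium dye for 1 h at 37 C, then compound was added in agonist mode. Intracellular calcium fluorescence was followed kinetically at 1 s intervals. Fifteen concentrations were tested in three independent runs.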

[16] = cAMP Responsive Elements (CRE) small molecule agonists, cell-based qHTS assay (AID 1963590)
Outline: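 CRE-bla HEK 293T cells, 2,000/well in DMEM with 10% dialyzed FBS and 25 mM HEPES, pre-incubated 18 h at 37 C, then exposed to compound 3 h at 37 C. Beta-lactamase reporter read with LiveBLAzer B/G FRET substrate after 2 h at room temperature.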

[17] = cAMP Responsive Elements (CRE) small molecule antagonists, cell-based qHTS assay (AID 1963591; active = well fitted inhibition curve with a large enough effect in the signal ratio in the repeat runs, not every such curve was filed as active; the % refers to the signal ratio)
Outline: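 CRE-bla HEK293T cells plated 18 h, then given compound plus NKH477 at 0.25 uM final for 3 h at 37C. Beta-lactamase reporter read with LiveBLAzer B/G FRET substrate after 2 h at room temperature.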

[18] = target: Beta-2 adrenergic receptor (Homo sapiens) (UniProt P07550); assay: Adrenergic beta2 receptor (ADRB2) small molecule antagonists, cell-based qHTS assay (AID 1963592); also: series mostly up to about 92 µM; nearly all actives have a fitted effect of over 50% in size
Outline: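 Cells (CHO, stable ADRB2 overexpression) incubated 18-20hr at 37C; compounds added from DMSO; agonist mix (1nM isoproterenol, 100uM IBMX, 25uM Ro-20-1724) added; 0.5hr RT; d2-cAMP and anti-cAMP-cryptate added; 1hr RT; 665/615 nm read.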

[19] = target: Beta-2 adrenergic receptor (Homo sapiens) (UniProt P07550); assay: Adrenergic beta2 receptor (ADRB2) small molecule agonists, cell-based qHTS assay (AID 1963593);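 also: CHO cells stably overexpressing human ADRB2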
Outline: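 CHO cells stably over-expressing ADRB2 were plated overnight at 37C, then dosed with compounds plus a stimulation mix containing 100uM IBMX and 25uM Ro-20-1724 for 0.5hr at room temperature. cAMP was measured by HTRF competition, 1hr.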

[20] = target: D(2) dopamine receptor (Homo sapiens) (UniProt P14416); assay: Dopamine D2 receptor (DRD2) small molecule agonists, cell-based qHTS assay (AID 1963594); also: nearly all actives have a fitted effect of over 35% in size
Outline: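 cAMP accumulation in DRD2-HEK293 cells measured by HTRF after 1 h detection; compounds added 10 min before NKH477 (200nM […]) forskolin-analogue stimulation, 30 min at room temperature, with Ro20-1724 present at 0.1 mM final.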

Chain of Gonadotropin-releasing hormone receptor (Homo sapiens) (P30968 whole entry, looked up): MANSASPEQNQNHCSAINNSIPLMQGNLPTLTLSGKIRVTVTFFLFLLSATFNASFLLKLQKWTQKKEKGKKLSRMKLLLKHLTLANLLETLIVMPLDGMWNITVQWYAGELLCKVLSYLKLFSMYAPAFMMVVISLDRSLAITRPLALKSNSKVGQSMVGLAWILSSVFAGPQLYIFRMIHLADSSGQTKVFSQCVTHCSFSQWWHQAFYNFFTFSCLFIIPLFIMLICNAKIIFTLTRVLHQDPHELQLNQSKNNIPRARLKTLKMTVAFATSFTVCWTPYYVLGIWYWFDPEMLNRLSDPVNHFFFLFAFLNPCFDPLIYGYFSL
Chain of D(2) dopamine receptor (Homo sapiens) (P14416 whole entry, looked up): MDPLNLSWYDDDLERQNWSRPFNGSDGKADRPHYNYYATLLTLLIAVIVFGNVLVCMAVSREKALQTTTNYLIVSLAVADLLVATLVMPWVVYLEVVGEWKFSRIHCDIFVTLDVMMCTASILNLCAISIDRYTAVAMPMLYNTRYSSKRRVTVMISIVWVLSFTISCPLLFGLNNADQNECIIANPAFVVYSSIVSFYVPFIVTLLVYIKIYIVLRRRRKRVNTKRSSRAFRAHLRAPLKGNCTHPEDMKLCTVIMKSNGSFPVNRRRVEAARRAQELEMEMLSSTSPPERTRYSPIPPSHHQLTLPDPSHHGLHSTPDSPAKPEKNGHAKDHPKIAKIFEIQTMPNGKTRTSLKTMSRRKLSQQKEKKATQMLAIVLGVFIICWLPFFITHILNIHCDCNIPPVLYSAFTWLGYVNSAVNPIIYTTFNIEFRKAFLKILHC
Chain of Muscarinic acetylcholine receptor M1 (Homo sapiens) (P11229 whole entry, looked up): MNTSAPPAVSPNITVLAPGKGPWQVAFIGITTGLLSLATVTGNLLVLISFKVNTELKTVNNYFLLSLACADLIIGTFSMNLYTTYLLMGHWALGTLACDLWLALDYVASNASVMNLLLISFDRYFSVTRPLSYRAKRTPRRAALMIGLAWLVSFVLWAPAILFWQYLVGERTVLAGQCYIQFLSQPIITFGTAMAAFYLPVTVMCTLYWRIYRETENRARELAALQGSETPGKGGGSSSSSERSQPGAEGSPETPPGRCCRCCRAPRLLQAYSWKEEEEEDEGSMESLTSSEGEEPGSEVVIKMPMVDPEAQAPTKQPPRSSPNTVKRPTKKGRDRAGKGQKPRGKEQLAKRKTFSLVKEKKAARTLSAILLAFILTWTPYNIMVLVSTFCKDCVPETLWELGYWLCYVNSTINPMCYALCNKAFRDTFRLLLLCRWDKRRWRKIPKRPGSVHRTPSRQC
Chain of 5-hydroxytryptamine receptor 2A (Homo sapiens) (P28223 whole entry, looked up): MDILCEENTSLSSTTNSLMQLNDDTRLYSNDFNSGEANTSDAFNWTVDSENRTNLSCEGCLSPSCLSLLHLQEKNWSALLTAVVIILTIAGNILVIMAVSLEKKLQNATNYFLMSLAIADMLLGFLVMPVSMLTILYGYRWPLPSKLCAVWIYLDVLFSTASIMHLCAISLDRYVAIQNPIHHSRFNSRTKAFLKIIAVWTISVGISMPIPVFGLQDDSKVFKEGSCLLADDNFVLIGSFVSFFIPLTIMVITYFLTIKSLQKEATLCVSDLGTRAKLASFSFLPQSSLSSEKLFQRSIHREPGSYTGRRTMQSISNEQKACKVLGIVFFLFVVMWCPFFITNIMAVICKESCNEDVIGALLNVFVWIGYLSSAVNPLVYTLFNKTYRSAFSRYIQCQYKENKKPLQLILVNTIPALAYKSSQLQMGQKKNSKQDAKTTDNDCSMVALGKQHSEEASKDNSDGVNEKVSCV
Chain of KiSS-1 receptor (Homo sapiens) (Q969F8 whole entry, looked up): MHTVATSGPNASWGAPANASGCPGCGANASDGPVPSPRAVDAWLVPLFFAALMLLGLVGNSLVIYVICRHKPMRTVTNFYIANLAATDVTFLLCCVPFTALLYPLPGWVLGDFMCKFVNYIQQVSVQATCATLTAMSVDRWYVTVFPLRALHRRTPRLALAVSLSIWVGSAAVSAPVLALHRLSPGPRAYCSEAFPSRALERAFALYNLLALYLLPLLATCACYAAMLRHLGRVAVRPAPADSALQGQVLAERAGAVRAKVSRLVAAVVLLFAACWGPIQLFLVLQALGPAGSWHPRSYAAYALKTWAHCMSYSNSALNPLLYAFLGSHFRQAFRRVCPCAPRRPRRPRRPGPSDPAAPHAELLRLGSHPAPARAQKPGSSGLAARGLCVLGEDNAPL
Chain of Beta-2 adrenergic receptor (Homo sapiens) (P07550 whole entry, looked up): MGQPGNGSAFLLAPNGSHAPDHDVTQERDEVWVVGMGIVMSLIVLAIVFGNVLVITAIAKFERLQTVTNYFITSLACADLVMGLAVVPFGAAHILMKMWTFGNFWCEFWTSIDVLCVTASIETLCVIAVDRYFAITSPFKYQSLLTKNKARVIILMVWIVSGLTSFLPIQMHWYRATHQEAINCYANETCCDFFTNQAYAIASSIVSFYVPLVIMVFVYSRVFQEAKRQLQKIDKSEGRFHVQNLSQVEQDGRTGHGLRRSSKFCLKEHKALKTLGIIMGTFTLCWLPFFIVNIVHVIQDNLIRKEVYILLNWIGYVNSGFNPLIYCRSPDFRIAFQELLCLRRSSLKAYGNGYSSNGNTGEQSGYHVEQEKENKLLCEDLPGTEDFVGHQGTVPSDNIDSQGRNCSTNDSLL

Row | Compound | Potency [1] | Potency [2] | Potency [3] | Potency [4] | Potency [5] | Potency [6] | Potency [7] | Potency [8] | Potency [9] | Potency [10] | Potency [11] | Potency [12] | Potency [13] | Potency [14] | Potency [15] | Potency [16] | Potency [17] | Potency [18] | Potency [19] | Potency [20]
1 | COc1ccc(C#N)cc1 | inactive | inactive | inactive | inactive | inactive | inactive | inactive | inactive | inactive | inactive | inactive | inactive | inactive | inactive | inactive | inactive | inactive | inactive | inactive | inactive
2 | COc1cccc(Br)c1 | inactive | inactive | inactive | inactive | inactive | inactive | inactive | inactive | inactive | inactive | inactive | inactive | inactive | inactive | inactive | inactive | inactive | inactive | inactive | inactive
3 | CCCCCCCC(=O)OCCCCCC | inactive | inactive | inactive | inactive | inactive | inactive | inactive | inactive | inactive | inactive | inactive | inactive | inactive | inactive | inactive | inactive | inactive | inactive | inactive | inactive
4 | CC1=CCC(C(C)(C)O)CC1 (stereo unspecified) | inactive | inactive | inactive | inactive | inactive | inactive | inactive | inactive | inactive | inactive | inactive | inactive | inactive | inactive | inactive | inactive | inactive | inactive | inactive | inactive
5 | CC(C)COC(=O)c1ccc(N)cc1 | inactive | inactive | inactive | inactive | inactive | inactive | inactive | inactive | inactive | inactive | inactive | inactive | inactive | inactive | inactive | inactive | inactive | inactive | inactive | inactive
6 | OC/C=C/CO | inactive | inactive | inactive | inactive | inactive | inactive | inactive | inactive | inactive | inactive | inactive | inactive | inactive | inactive | inactive | inactive | inactive | inactive | inactive | inactive
7 | CN(C)c1ccc(C(=C2C=CC(=[N+](C)C)C=C2)c2ccc(N(C)C)cc2)cc1 | 7.66 µM (active) and 13.7 µM (active) | 6.08 µM (active) | inactive | inactive | inactive | inactive | inactive | 32.2 µM (active) and 40.8 µM (active) | 22.8 µM (active) and 36.3 µM (active) | 18.1 µM (active) and 40.8 µM (active) and 17.8 µM (active) | inactive |  |  |  |  |  |  |  |  | 
8 | Cc1ccc(-c2ccccc2)cc1 | inactive | inactive | inactive | inactive | inactive | inactive | inactive | inactive | inactive | inactive | inactive | inactive | inactive | inactive | inactive | inactive | inactive | inactive | inactive | inactive
